Results as given in PubChem BioAssay (NCATS).
Results filed as inconclusive are left out. Active and inactive are the calls of the source. Unless noted, calls come from the whole dose curve; as a rule, active = well fitted curve in the direction sought with a large enough effect; inconclusive = small, poorly fitted or top-dose-only effect, or another doubt; inactive = no such curve, though single readings can be large; an effect the other way counts as inactive or inconclusive.

Assays:
[1] = molecular target: Luciferin 4-monooxygenase (Photinus pyralis) (UniProt P08659); experiment: Biochemical firefly luciferase enzyme assay for NPC (AID 624030);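 note: purified P. pyralis luciferase at 10 nM with luciferin and ATP substrate; 0% = DMSO and -100% = full luciferase inhibition by PTC124 control; nearly all actives have a fitted effect of over 70% in size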
Procedure, shortened: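 Purified P. pyralis luciferase at 10 nM in 50 mM Tris Acetate (final), luminescence read within 5 minutes of enzyme addition to compounds. Activity normalised to PTC124 versus DMSO; concentration-response curves classed by r2, magnitude and activity.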

[2] = qHTS Assay for Identifying Gametocytocidal Compounds (AID 743244);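 note: % is set by controls: 0 for no effect and ±100 for the full control effect; actives lower the fluorescent signal which means gametocytes are killed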; details: P. falciparum 3D7 stage III-V gametocytes, alamarBlue, 72 h; max response: stronger effect = lower value
Procedure, shortened: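 3D7 gametocytes, stages III–V, 20,000/well; cpd 72 h, 37 °C/5% CO2; + alamarBlue 24 h; fluor. Ex 525/Em 598.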

[3] = tested on: astro; experiment: Drug repurposing screens with cells derived from glioblastoma tumor samples (AID 1345199); details: viability, ATP luminescence, 48 h; series mostly up to 45.9 µM; note: % is set by controls: 0 for no effect and ±100 for the full control effect; nearly all actives have a fitted effect of over 40% in size
Procedure, shortened: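 Primary testing used CD133+ neurospheres from four GBM patients, seven concentrations, 48 h exposure and ATP-based viability; confirmation added three slower-growing patient lines.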

[4] = P-glycoprotein substrates identified in KB-3-1 adenocarcinoma cell line, qHTS therapeutic library screen (AID 1346986); note: % is set by controls: 0 for no effect and ±100 for the full control effect; nearly all actives have a fitted effect of over 60% in size
Procedure, shortened: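 In 1536-well format, 500 cells/well received pinned compound titrations and were incubated 72 h, 5% CO2. Viability was read by CellTiter-Glo; cytotoxic if AC50 < 10 uM and efficacy >50%.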

[5] = P-glycoprotein substrates identified in KB-8-5-11 adenocarcinoma cell line, qHTS therapeutic library screen (AID 1346987); note: % is set by controls: 0 for no effect and ±100 for the full control effect; nearly all actives have a fitted effect of over 65% in size
Procedure, shortened: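 Luminescence from CellTiter-Glo, read 5 min after addition, quantified survival of KB-8-5-11 (P-gp-overexpressing) cells exposed to compounds for 72 h. AC50 was derived from concentration-response curves.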

[6] = Primary qHTS for inhibitors of nuclear receptor binding SET domain protein 2 (NSD2) in an RCH-ACV wild type WT cells (2C) (AID 1645877); note: % is set by controls: 0 for no effect and ±100 for the full control effect; nearly all actives have a fitted effect of over 70% in size
[7] = AP1 Signaling Pathway (AID 357; active = well fitted curve in either direction with a large enough effect, not every such curve was filed as active;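 note: ME-180 reporter cells stimulated with EGF at its EC50 level; % is set by controls: 0 for no effect and ±100 for the full control effect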)
Procedure, shortened: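 AP-1-bla ME-180 cells, Opti-MEM + 0.5% dialyzed FBS, plated overnight 37 °C. Cpd titration + EC50 EGF, 5 h 37 °C. CCF4 2.5 h RT; ex 405, em 460/530 ratio → %activity, AC50.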

[8] = NFAT Signaling Pathway (AID 444; active = well fitted curve in either direction with a large enough effect, not every such curve was filed as active;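 note: carbachol stimulus at about its EC50 of 1 µM final; % is set by controls: 0 for no effect and ±100 for the full control effect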); details: Jurkat NFAT-bla M1, carbachol, beta-lactamase ratio, 5 h
Procedure, shortened: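 Jurkat cells with NFAT-driven β-lactamase reporter and co-expressed M1 receptor, stimulated with carbachol (final 1 uM, ~EC50), compound titration, 5 h at 37 °C. CCF4 loaded 1 h at RT; 460/530 nm ratio gave %activity and AC50.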

[9] = Stat Signaling Pathway (AID 446; active = well fitted curve in either direction with a large enough effect, not every such curve was filed as active;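 note: ME-180 cervical cancer cells given 40 pM IL-6 alongside compound; SIE-controlled beta-lactamase reporter measured as 460/530 nm FRET emission ratio; % is set by controls: 0 for no effect and ±100 for the full control effect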)
Procedure, shortened: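 FRET read-out (405 nm excitation, 460/530 nm emission) of a beta-lactamase reporter under a STAT-inducible element in ME-180 cervical carcinoma cells. Cells with compound receive 40 pM IL-6 for 5 h. Values are normalised to AC90 stimulation and AC90 JAK-inhibitor controls.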

[10] = molecular target: Mitogen-activated protein kinase 10 (Mus musculus) (UniProt Q61831); experiment: JNK3 AlphaScreen Assay (AID 530; active = well fitted curve in either direction with a large enough effect, not every such curve was filed as active;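 note: kinase came from lysate of stimulated human HepG2 cells; signal reports phosphorylation of biotinylated GST-cJun 1-79 at Ser73 with 10 µM ATP; % is set by controls: 0 for no effect and ±100 for the full control effect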)
Procedure, shortened: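 Activity was read by AlphaScreen after JNK3-containing HepG2 lysate (cytokine pre-activated) phosphorylated biotinylated GST-cJun with 10 uM ATP at room temperature. Phospho-Ser73 cJun antibody with Protein-A acceptor beads provided detection.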

[11] = molecular target: 3',5'-cyclic-AMP phosphodiesterase 4B (Homo sapiens) (UniProt Q07343); experiment: qHTS Assay for Inhibitors of PDE-IV (AID 607; active = well fitted activation curve with a large enough effect in the main read-out, with a control signal flat, not every such curve was filed as active; note: % of control where 0% means no effect)
Procedure, shortened: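 Cell-based read-out of cAMP via a modified cyclic nucleotide-gated channel and membrane potential dye (535/590 nm) in HEK293 cells expressing PDE4 endogenously. Compounds tested up to 22.9 uM final; 100 uM RO 20-1724 reference.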

[12] = qHTS Assay for Identification of Small Molecule Antagonists for NFkB Signaling Pathway (AID 895; active = well fitted inhibition curve with a large enough effect in the signal ratio, with a control signal flat, not every such curve was filed as active; the % refers to the signal ratio; note: % is set by controls: 0 for no effect and ±100 for the full control effect)
Procedure, shortened: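 ME-180 NFkB-bla cells (beta-lactamase under NFkB response element), plated overnight, treated with compound then 10 pM TNF alpha (about EC50) for 5 hrs at 37 C. LiveBLAzer FRET read at 460/530 nm emission, 405 nm excitation.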

[13] = qHTS Assay for Identification of Small Molecule Agonists for Thrombopoietin (TPO) Signaling Pathway (AID 917); note: % is set by controls: 0 for no effect and ±100 for the full control effect
Procedure, shortened: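 Quantitative HTS for pathway activators: compounds were pin-transferred onto IL-3-starved Ba/F3 cells expressing human TPO receptor, TPO was added at its EC50 (26 pM final), and after 24 hrs at 37 C reporter luciferase was measured.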

[14] = molecular target: Pyruvate kinase (Leishmania mexicana) (UniProt Q27686); experiment: qHTS Validation Assay for Inhibitors of Leishmania Mexicana Pyruvate Kinase (AID 945);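 note: 0% = DMSO only neutral control wells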
Procedure, shortened: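 Substrate mix (0.5 mM PEP, 0.1 mM ADP, 7 mM MgCl2, 50 mM KCl, pH 7.2 imidazole) received compound by pin tool, then 0.2 nM LmPYK E451W. After 1 h at room temperature, PKLight was added and luminescence measured.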

[15] = molecular target: Pyruvate kinase PKM (Homo sapiens) (UniProt P14618); experiment: qHTS Assay for Activators of Human Muscle Pyruvate Kinase (AID 954; active = well fitted curve in the direction sought with a large enough effect, not every such curve was filed as active;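 note: 0% = uninhibited enzyme and -100% = no enzyme or full thiadiazolimine inhibition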)
Procedure, shortened: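 ATP production by PKM2 detected via luciferase luminescence after 1 h room-temperature reaction (0.1 nM enzyme, PEP at Km 0.5 mM, ADP 0.1 mM, pH 7.2 imidazole buffer). Inhibition scaled to no-enzyme control; activation referenced to 0.3 nM enzyme wells.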

[16] = molecular target: Alpha-galactosidase A (Homo sapiens) (UniProt P06280); experiment: Counterscreen for Glucocerebrosidase Inhibitors: qHTS Assay for Human alpha-Galactosidase at pH 4.5 (AID 992); note: 0% is about no effect
Procedure, shortened: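 Fluorogenic 1536-well qHTS at pH 4.5 (citrate, Tween-20): 2 nM enzyme, 80 uM 4-MU-alpha-galactoside, 20 min room temperature, NaOH/glycine stop. Titration 0.7 nM to 77 uM, data normalized to no-enzyme and full-activity controls, Hill-fitted AC50.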

[17] = molecular target: alpha-glucosidase (Oryza sativa, rice) (UniProt Q653V4); experiment: Counterscreen for Glucocerebrosidase Inhibitors: qHTS Assay for Rice alpha-Glucosidase at pH 5.0 (AID 997);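 note: 0% = full activity with enzyme and -100% = basal without enzyme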
Procedure, shortened: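 Endpoint fluorogenic assay at pH 5.0: compounds (0.7 nM to 77 uM) titrated against 4 nM rice enzyme and 400 uM 4-MU-alpha-glucoside for 20 min at room temperature; NaOH/glycine stop, read ex 365/em 440 nm, Hill-fitted AC50.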

[18] = molecular target: Alpha-galactosidase (Coffea arabica) (UniProt Q42656); experiment: Counterscreen for Glucocerebrosidase Inhibitors: qHTS Assay for Coffee Bean alpha-Galactosidase at pH 5.9 (AID 998);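 note: plate controls were uninhibited enzyme for no effect and no-enzyme basal signal for full effect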
Procedure, shortened: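 Enzyme 2 nM + cpd (0.7 nM–77 uM titration) + 4-MU-alpha-Gal 80 uM, pH 5.9 citrate/Tween-20, RT 20 min, NaOH/glycine stop pH 10, fluor 365/440. Normalized to no-enzyme and full-activity controls; Hill-fit AC50.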

[19] = molecular target: Furin (Homo sapiens) (UniProt P09958); experiment: Furin counterscreen qHTS for Zika virus inhibitors (AID 1347149);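 note: purified recombinant full-length human furin enzyme at 5 nM; fluorescence gain from furin cutting a BOC-RVRR-AMC peptide substrate over 15 min; top concentration of the series differs between compounds; plate controls were no-inhibitor control for no effect and no-enzyme control for full effect; nearly all actives have a fitted effect of over 70% in size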
Procedure, shortened: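 Counterscreen measures cleavage of 2 microM BOC-RVRR-AMC, below its ~15 microM Km, by 5 nM full-length human furin at pH 7.0 after a 15-min compound preincubation. Inhibition derives from the 15-min fluorescence increase at 37C.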

[20] = tested on: Zika virus NS2B-NS3 protease (unlinked); experiment: Optimization of GU AMC qHTS for Zika virus inhibitors: Unlinked NS2B-NS3 protease assay (AID 1347151);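 note: 0% = no-inhibitor control and -100% = no-enzyme control; nearly all actives have a fitted effect of over 80% in size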
Procedure, shortened: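 Percent inhibition is derived from the 15-min change in AMC fluorescence, normalized against no-inhibitor and no-enzyme controls, then fitted to a 4-parameter Hill curve. Aprotinin was the intraplate control.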

[21] = Vero cells viability qHTS for Zika virus inhibitors (AID 1347167); note: % is set by controls: 0 for no effect and ±100 for the full control effect
Procedure, shortened: (§1)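 qHTS titration; 24-48 h compound exposure, 37 degrees C/5% CO2; DMEM, 4% FBS; CellTiter Glo ATP luminescence.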

[22] = HepG2 cells viability qHTS for Zika virus inhibitors (AID 1347168); note: % is set by controls: 0 for no effect and ±100 for the full control effect
Procedure, shortened: as §1

[23] = Tertiary RLuc qRT-PCR qHTS assay for Zika virus inhibitors (AID 1347169); note: top concentration of the series differs between compounds; % is set by controls: 0 for no effect and ±100 for the full control effect; nearly all actives have a fitted effect of over 55% in size
Procedure, shortened: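 Orthogonal cell-based infection assay using recombinant ZIKV-RLuc (Cambodian) in Vero cells; compound added prior to virus at MOI 1-2. Incubation lasts 48-72 hrs at 37 degrees C before live-cell Renilla substrate is added and luminescence measured.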

Chain of Luciferin 4-monooxygenase (Photinus pyralis) (P08659 whole entry, looked up): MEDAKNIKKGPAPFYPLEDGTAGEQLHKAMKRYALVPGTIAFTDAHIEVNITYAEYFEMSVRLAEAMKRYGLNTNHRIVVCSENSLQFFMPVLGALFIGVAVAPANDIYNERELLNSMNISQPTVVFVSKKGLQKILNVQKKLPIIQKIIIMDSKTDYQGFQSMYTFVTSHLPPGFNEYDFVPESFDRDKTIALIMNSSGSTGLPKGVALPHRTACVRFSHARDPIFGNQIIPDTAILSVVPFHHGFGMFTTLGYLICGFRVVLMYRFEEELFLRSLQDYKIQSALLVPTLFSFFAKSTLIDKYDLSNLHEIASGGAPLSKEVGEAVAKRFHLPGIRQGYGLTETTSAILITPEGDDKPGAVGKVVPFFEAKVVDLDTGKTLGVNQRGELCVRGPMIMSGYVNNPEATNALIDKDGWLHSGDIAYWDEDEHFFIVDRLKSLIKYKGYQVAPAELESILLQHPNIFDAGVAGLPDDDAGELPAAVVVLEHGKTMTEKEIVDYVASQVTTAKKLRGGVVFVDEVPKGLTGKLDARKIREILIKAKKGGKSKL
Chain of Furin (Homo sapiens) (P09958 whole entry, looked up): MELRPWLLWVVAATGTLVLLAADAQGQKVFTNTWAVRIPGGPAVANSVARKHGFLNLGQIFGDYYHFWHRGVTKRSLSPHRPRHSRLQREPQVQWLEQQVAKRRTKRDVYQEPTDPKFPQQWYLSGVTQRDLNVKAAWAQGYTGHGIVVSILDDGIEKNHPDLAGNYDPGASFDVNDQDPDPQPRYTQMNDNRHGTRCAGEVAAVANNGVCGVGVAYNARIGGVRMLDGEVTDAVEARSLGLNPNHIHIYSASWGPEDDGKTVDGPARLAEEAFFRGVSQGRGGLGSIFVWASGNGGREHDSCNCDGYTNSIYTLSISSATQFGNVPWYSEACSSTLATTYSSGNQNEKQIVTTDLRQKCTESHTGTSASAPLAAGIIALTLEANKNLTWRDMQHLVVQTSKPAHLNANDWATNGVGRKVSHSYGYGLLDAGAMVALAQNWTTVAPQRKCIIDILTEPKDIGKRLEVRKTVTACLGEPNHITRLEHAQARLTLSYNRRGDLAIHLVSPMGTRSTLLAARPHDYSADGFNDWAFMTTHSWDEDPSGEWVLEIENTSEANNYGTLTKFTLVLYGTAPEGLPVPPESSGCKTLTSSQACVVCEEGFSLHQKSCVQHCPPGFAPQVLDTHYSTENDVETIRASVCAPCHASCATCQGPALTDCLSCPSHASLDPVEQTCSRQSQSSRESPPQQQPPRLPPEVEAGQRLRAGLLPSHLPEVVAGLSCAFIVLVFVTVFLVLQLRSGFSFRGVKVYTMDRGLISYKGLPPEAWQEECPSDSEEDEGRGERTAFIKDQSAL
Chain of Pyruvate kinase (Leishmania mexicana) (Q27686 2-499 E452W): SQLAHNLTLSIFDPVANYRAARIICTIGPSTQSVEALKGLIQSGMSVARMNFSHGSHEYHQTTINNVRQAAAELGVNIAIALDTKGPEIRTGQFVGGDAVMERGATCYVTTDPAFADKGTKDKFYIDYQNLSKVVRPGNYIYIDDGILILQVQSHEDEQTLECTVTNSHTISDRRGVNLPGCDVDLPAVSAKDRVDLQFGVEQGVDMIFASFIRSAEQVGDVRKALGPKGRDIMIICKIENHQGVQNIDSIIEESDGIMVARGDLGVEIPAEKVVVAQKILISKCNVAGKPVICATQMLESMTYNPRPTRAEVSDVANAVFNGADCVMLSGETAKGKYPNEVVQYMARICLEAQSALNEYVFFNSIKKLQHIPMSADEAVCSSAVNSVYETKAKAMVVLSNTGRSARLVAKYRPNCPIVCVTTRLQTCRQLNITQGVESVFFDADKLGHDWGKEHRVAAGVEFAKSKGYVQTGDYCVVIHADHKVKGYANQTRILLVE
Chain of Pyruvate kinase PKM (Homo sapiens) (P14618 whole entry, looked up): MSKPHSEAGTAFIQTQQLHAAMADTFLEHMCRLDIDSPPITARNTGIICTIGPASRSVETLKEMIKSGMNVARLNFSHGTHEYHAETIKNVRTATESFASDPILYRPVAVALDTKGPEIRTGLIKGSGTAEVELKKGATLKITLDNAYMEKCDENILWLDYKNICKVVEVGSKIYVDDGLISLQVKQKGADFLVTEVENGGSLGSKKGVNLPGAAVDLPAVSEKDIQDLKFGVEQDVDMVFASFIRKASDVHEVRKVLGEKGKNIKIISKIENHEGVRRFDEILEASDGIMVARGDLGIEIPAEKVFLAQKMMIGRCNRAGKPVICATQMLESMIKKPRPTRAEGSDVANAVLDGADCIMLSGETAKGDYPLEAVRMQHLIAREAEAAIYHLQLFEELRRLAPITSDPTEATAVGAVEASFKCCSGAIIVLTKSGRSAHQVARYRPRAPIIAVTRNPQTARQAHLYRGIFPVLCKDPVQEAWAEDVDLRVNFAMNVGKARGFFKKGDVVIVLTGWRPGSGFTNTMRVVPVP
Chain of 3',5'-cyclic-AMP phosphodiesterase 4B (Homo sapiens) (Q07343 whole entry, looked up): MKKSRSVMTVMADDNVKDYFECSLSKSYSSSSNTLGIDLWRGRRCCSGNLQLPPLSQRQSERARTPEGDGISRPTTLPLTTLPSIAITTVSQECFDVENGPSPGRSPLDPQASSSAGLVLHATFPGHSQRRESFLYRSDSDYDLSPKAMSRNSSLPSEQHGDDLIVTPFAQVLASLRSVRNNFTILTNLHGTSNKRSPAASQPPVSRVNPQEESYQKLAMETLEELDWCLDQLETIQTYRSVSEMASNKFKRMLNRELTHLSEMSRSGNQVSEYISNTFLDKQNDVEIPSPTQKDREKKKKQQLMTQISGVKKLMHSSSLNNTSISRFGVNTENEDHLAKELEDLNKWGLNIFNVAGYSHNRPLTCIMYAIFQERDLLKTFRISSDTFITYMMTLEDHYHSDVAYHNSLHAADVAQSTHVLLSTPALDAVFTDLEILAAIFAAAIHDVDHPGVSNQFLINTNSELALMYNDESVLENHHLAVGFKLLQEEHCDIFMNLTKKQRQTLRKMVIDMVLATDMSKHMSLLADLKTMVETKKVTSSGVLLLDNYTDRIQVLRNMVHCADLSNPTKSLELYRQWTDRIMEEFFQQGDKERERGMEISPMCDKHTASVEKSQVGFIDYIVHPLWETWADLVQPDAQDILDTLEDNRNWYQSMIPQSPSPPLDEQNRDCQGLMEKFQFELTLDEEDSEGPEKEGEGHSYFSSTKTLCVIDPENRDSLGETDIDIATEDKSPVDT
Chain of Alpha-galactosidase (Coffea arabica) (Q42656 whole entry, looked up): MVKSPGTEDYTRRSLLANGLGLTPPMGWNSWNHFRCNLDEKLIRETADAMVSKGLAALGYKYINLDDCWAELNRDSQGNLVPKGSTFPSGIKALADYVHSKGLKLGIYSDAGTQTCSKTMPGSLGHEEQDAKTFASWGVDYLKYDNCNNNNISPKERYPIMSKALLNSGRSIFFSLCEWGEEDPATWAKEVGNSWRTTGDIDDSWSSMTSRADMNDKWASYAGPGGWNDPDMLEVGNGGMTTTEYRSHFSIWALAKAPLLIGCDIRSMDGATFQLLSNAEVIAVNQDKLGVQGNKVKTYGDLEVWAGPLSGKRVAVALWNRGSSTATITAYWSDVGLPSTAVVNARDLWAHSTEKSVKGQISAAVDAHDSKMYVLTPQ
Chain of Alpha-galactosidase A (Homo sapiens) (P06280 whole entry, looked up): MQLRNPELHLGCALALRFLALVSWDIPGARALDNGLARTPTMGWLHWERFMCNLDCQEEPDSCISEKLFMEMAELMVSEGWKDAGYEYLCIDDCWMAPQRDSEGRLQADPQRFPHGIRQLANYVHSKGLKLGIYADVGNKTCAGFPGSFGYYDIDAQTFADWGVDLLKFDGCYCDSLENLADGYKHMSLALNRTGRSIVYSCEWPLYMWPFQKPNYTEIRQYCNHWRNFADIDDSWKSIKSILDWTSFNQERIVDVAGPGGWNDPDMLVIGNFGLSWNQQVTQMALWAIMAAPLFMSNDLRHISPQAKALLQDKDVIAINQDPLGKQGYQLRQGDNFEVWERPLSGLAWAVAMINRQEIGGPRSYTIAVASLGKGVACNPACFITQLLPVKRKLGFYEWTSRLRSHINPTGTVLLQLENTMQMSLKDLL

CC[C@@H](O)C(C[C@@H](C)N(C)C)(c1ccccc1)c1ccccc1
inactive: Potency [1] | max response [2] 5.08% | Potency [3]

Nc1ccn(CC(CO)OCP(=O)(O)O)c(=O)n1 (configuration not stated)
inactive: Potency [4] | Potency [5] | Potency [6]

CN1CC[C@@]23CCCC[C@@H]2[C@@H]1Cc1ccc(O)cc13
inactive: outcome [7] | activity change, negative = inhibition ([8]; at 17.2 µM (top of the series)) -12.7% | activity change, negative = inhibition ([8]; at 38 µM (top of the series)) -7.37% | outcome [9] | outcome [10] | Potency [11] | Potency [12] | outcome [13] | outcome [14] | outcome [15] | outcome [16] | outcome [17] | outcome [18] | Potency [1] | max response [2] 4.44% | Potency [19] | outcome [20] | Potency [21] | Potency [22] | Potency [23] | Potency [3]
